The values that follow come from PubChem BioAssay (EPA / NIEHS).

The structures appear in SMILES notation. Where a structure was tested more than once in an assay, its records may differ in their call. The source made the active and inactive calls. The calls were made as follows: active = hit-call score of the fitted dose curve at least 0.9, where 1 is the maximum; inactive = score below 0.9.

Read-out in assay [1]: Macrophage colony-stimulating factor (MCSF), CSF1 (gene 1435)
The assay can be described thus: BSK_hDFCGF_MCSF: BioMAP Diversity Plus: hDFCGF Assay for Macrophage colony-stimulating factor (MCSF) Biomarker Activity (AID 2283060). Conditions: primary human foreskin fibroblasts; actives raise or lower the signal. Put shortly:
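Human foreskin primary fibroblasts were treated with test chemical for 24 h, and M-CSF was then measured by ELISA. Data were fitted bidirectionally against DMSO as the negative control and activity baseline.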

The nature of assay [2]: BSK_hDFCGF_SRB: Viability Assessment in the BioMAP Diversity Plus: hDFCGF Assay (AID 2283061).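 Also: cells exposed to compound for 24 h before the read.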 Particulars: primary human foreskin fibroblasts. In a few lines:
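Human foreskin primary fibroblasts were treated with compound and assessed 24 h after dosing. Total protein was measured by sulforhodamine B staining (0.1% SRB after 10% TCA fixation, 560 nm read) as a cytotoxicity marker, with bidirectional fitting against DMSO baseline.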

Read-out in assay [3]: TIMP metallopeptidase inhibitor 1 (TIMP1), TIMP1 (gene 7076)
Kind of assay: BSK_hDFCGF_TIMP1: BioMAP Diversity Plus: hDFCGF Assay for TIMP metallopeptidase inhibitor 1 (TIMP1) Biomarker Activity (AID 2283062). Conditions: primary human foreskin fibroblasts; actives raise or lower the signal. In a few lines:
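Primary human foreskin fibroblasts in the hDFCGF system were dosed with compound for 24 h, then TIMP-1 was measured by ELISA. Activity was fitted bidirectionally relative to DMSO control; parallel SRB staining assessed cytotoxicity.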

Read-out in assay [4]: Monokine induced gamma interferon (MIG), CXCL9 (gene 4283)
The assay can be described thus: BSK_hDFCGF_MIG: BioMAP Diversity Plus: hDFCGF Assay for Monokine induced gamma interferon (MIG) Biomarker Activity (AID 2283063). Particulars: primary human foreskin fibroblasts; actives raise or lower the signal. In a few lines: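 ELISA read-out of MIG from primary human dermal fibroblasts 24 h post-dosing. Gain or loss of signal fitted bidirectionally, DMSO as baseline.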

Read-out in assay [5]: Matrix Metallopeptidase 1 (MMP1), MMP1 (gene 4312)
The assay can be described thus: BSK_hDFCGF_MMP1: BioMAP Diversity Plus: hDFCGF Assay for Matrix Metallopeptidase 1 (MMP1) Biomarker Activity (AID 2283064). Conditions: primary human foreskin fibroblasts; actives raise or lower the signal. Put shortly:
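hDFCGF primary fibroblasts (human foreskin); chemical added; 24 h; MMP1 by ELISA; bidirectional fit vs DMSO.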

Read-out in assay [6]: Vascular cell adhesion molecule 1 (VCAM1), VCAM1 (gene 7412)
Kind of assay: BSK_hDFCGF_VCAM1: BioMAP Diversity Plus: hDFCGF Assay for Vascular cell adhesion molecule 1 (VCAM1) Biomarker Activity (AID 2283065). Conditions: primary human foreskin fibroblasts; actives raise or lower the signal. In a few lines: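 Primary human foreskin fibroblasts (hDFCGF system) were dosed with chemical and VCAM-1 was measured by ELISA 24 h later. Bidirectional curve fitting used DMSO as negative control and activity baseline.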

Read-out in assay [7]: Plasminogen activator inhibitor-1 (PAI1), SERPINE1 (gene 5054)
The assay can be described thus: BSK_hDFCGF_PAI1: BioMAP Diversity Plus: hDFCGF Assay for Plasminogen activator inhibitor-1 (PAI1) Biomarker Activity (AID 2283066). Particulars: primary human foreskin fibroblasts; actives raise or lower the signal. Put shortly:
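Human foreskin fibroblasts in the hDFCGF system were dosed with compound for 24 h; PAI-1 was quantified by ELISA. Bidirectional curve fitting used DMSO as negative control and baseline.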

Read-out in assay [8]: Intercellular Adhesion Molecule 1 (ICAM1), ICAM1 (gene 3383)
Kind of assay: BSK_KF3CT_ICAM1: BioMAP Diversity Plus: KF3CT Assay for Intercellular Adhesion Molecule 1 (ICAM1) Biomarker Activity (AID 2283067). Conditions: primary human keratinocytes with fibroblasts; actives raise or lower the signal. Put shortly:
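Human keratinocyte plus foreskin fibroblast primary co-culture was exposed to chemical for 24 h. ICAM-1 was then quantified by ELISA, and the data were fit bidirectionally against DMSO as the negative control and baseline.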

Read-out in assay [9]: Interferon-gamma inducible Protein 10 (IP10), CXCL10 (gene 3627)
Kind of assay: BSK_KF3CT_IP10: BioMAP Diversity Plus: KF3CT Assay for Interferon-gamma inducible Protein 10 (IP10) Biomarker Activity (AID 2283068). Conditions: primary human keratinocytes with fibroblasts; actives raise or lower the signal. Put shortly:
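ELISA read-out of IP-10 after 24 h chemical dosing of human skin primary co-culture (keratinocytes, foreskin fibroblasts). Gain or loss of signal relative to DMSO, bidirectional curve fit.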

Assay [10] can be described thus: BSK_KF3CT_SRB: Viability Assessment in the BioMAP Diversity Plus: KF3CT Assay (AID 2283069).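 Also: fitted for both signal gain and loss against DMSO baseline.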 Particulars: primary human keratinocytes with fibroblasts. Put shortly:
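Keratinocytes co-cultured with foreskin fibroblasts (human primary); chemical added, 24 h; fix 10% TCA, stain 0.1% SRB, A560. Bidirectional fit vs DMSO.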

Read-out in assay [11]: Interleukin-1 alpha (IL1a), IL1A (gene 3552)
Kind of assay: BSK_KF3CT_IL1a: BioMAP Diversity Plus: KF3CT Assay for Interleukin-1 alpha (IL1a) Biomarker Activity (AID 2283070). Particulars: primary human keratinocytes with fibroblasts; actives raise or lower the signal. Put shortly:
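Chemicals were dosed onto co-cultured human keratinocytes and foreskin fibroblasts, IL-1a was quantified by ELISA at 24 h, and activity was fitted in both directions relative to DMSO controls.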

Read-out in assay [12]: TIMP metallopeptidase inhibitor 2 (TIMP2), TIMP2 (gene 7077)
The assay can be described thus: BSK_KF3CT_TIMP2: BioMAP Diversity Plus: KF3CT Assay for TIMP metallopeptidase inhibitor 2 (TIMP2) Biomarker Activity (AID 2283071). Particulars: primary human keratinocytes with fibroblasts; actives raise or lower the signal. In a few lines:
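Human primary keratinocyte/foreskin fibroblast co-culture dosed with chemical and sampled at 24 h. TIMP-2 levels quantified by ELISA; bidirectional fitting against DMSO negative control as baseline.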

Read-out in assay [13]: C-C motif chemokine 2 (Homo sapiens) (UniProt P13500)
The assay can be described thus: BSK_KF3CT_MCP1: BioMAP Diversity Plus: KF3CT Assay for Monocyte Chemoattractant Protein 1 (MCP1/CCL2) Biomarker Activity (AID 2283073). Particulars: primary human keratinocytes with fibroblasts; actives raise or lower the signal. In a few lines:
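Human keratinocyte plus foreskin fibroblast primary co-culture exposed to chemical for 24 h. MCP-1 levels measured by ELISA. Bidirectional curve fitting relative to DMSO negative control as baseline.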

Read-out in assay [14]: Matrix Metallopeptidase 9 (MMP9), MMP9 (gene 4318)
The assay can be described thus: BSK_KF3CT_MMP9: BioMAP Diversity Plus: KF3CT Assay for Matrix Metallopeptidase 9 (MMP9) Biomarker Activity (AID 2283074).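 As to AC50: MMP9 protein level quantified by ELISA in the co-culture.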 Conditions: primary human keratinocytes with fibroblasts; actives raise or lower the signal. In a few lines: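 Human keratinocyte/foreskin fibroblast co-culture; compound added; 24 h; MMP-9 by ELISA; bidirectional fit vs DMSO baseline.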

Read-out in assay [15]: urokinase plasminogen activator (uPA), PLAU (gene 5328)
The assay can be described thus: BSK_KF3CT_uPA: BioMAP Diversity Plus: KF3CT Assay for urokinase plasminogen activator (uPA) Biomarker Activity (AID 2283075). Particulars: primary human keratinocytes with fibroblasts; actives raise or lower the signal. Put shortly:
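ELISA readout of uPA, analyzed for signal gain or loss relative to DMSO, from a human primary keratinocyte–foreskin fibroblast co-culture measured 24 h after chemical treatment.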

Read-out in a further assay: CD40, CD40 (gene 958)
The assay can be described thus: BSK_LPS_CD40: BioMAP Diversity Plus: LPS Assay for CD40 Biomarker Activity (AID 2283076). Conditions: primary human HUVEC with PBMC; actives raise or lower the signal. Put shortly: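 Primary human umbilical vein endothelial cells co-cultured with peripheral blood mononuclear cells, LPS-stimulated, were dosed with chemical and read 24 h later. CD40 levels were measured by ELISA and fitted bidirectionally against DMSO as negative control and baseline.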

Read-out in assay [16]: E-selectin (Homo sapiens) (UniProt P16581)
The assay can be described thus: BSK_LPS_Eselectin: BioMAP Diversity Plus: LPS Assay for Eselectin Biomarker Activity (AID 2283077). Conditions: primary human HUVEC with PBMC; actives raise or lower the signal. Put shortly:
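Human umbilical vein endothelial cells co-cultured with peripheral blood mononuclear cells under LPS stimulation; E-selectin measured by ELISA 24 h after chemical dosing. Activity fitted bidirectionally against DMSO as negative control and baseline.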

Read-out in assay [17]: Interleukin-8 (IL8), CXCL8 (gene 3576)
The assay can be described thus: BSK_LPS_IL8: BioMAP Diversity Plus: LPS Assay for Interleukin-8 (IL8) Biomarker Activity (AID 2283078). Conditions: primary human HUVEC with PBMC; actives raise or lower the signal. In a few lines:
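Human umbilical vein endothelial cells co-cultured with PBMC were stimulated with LPS; IL-8 levels were measured by ELISA 24 h after chemical dosing. Activity was fitted bidirectionally against DMSO as negative control and baseline.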

A short description of assay [18]: BSK_LPS_SRB: Viability Assessment in the BioMAP Diversity Plus: LPS Assay (AID 2283079).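 Also: total protein by sulforhodamine B absorbance as a cytotoxicity measure; measured one day after compound addition; fitted in both directions against DMSO so loss or gain of signal counts.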 Conditions: primary human HUVEC with PBMC. In a few lines:
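Human umbilical vein endothelial cells co-cultured with PBMC (LPS system) were dosed for 24 h. Total protein was stained with 0.1% sulforhodamine B after 10% TCA fixation, read at 560 nm, and fitted bidirectionally against DMSO baseline.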

Read-out in assay [19]: Interleukin-1 alpha (IL1a), IL1A (gene 3552)
The assay can be described thus: BSK_LPS_IL1a: BioMAP Diversity Plus: LPS Assay for Interleukin-1 alpha (IL1a) Biomarker Activity (AID 2283080). Particulars: primary human HUVEC with PBMC; actives raise or lower the signal. In a few lines: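 Human umbilical vein endothelial cells co-cultured with peripheral blood mononuclear cells were LPS-stimulated and exposed to test chemicals for 24 h. IL-1 alpha was quantified by ELISA, with bidirectional curve fitting against DMSO as the negative control and baseline.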

Chain of E-selectin (Homo sapiens) (P16581 whole entry, looked up): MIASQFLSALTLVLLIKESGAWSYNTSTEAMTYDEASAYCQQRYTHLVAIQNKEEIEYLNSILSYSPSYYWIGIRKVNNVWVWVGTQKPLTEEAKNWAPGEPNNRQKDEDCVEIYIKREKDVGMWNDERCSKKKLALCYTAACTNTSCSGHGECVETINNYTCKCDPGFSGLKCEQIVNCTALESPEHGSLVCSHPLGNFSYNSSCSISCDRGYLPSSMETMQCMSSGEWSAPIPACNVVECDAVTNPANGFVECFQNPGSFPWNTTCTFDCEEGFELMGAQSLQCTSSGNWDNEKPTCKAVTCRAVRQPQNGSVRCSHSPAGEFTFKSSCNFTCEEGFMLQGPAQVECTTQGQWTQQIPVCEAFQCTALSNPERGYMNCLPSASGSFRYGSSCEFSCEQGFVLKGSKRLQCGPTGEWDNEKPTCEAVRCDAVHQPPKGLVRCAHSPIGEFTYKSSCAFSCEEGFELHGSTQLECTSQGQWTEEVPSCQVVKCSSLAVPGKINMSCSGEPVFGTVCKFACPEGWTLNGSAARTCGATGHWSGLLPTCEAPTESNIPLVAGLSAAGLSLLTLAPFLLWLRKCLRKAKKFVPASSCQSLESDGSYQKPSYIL

On to `CCN(CC)c1ccc(C=O)c(O)c1`, for which the outcome in [1], in assay [2], in assay [3], in [4], in [5] and in assay [6] was inactive. For the same molecule, the result in [7], in assay [8], in assay [9], in assay [10], in assay [11] and in assay [12] was inactive. The outcome was “inactive” in assay [13]; “inactive” in assay [14]; “inactive” in assay [15]; “inactive” with CD40, CD40 (gene 958); “inactive” in [16]; “inactive” in [17]. The result in assay [18] and in [19] was inactive.

Broadly, the AC50 is the concentration at which the activity in the assay is half-maximal. On to `O=C(Cl)C(F)(F)C(F)(F)C(F)(F)C(F)(F)C(F)(F)C(F)(F)F`, for which the result in assay [1], in assay [2], in assay [3], in assay [4], in assay [5] and in [6] was inactive. In addition, the result in assay [7], in assay [8], in assay [9], in assay [10], in assay [11] and in assay [12] was inactive. In addition, the outcome in assay [13] was “inactive”; in assay [14], “inactive”; in assay [15], “inactive”; in the assay with CD40, CD40 (gene 958), “inactive”; in assay [16] it was “inactive”; in assay [17] it was “inactive”. For the same molecule, the result in assay [18] and in assay [19] was inactive. Moreover, the AC50 in [14] was 18.3 µM (active); in assay [17], 50.3 µM (active).

As for `O=S(=O)(OCC(F)(F)F)C(F)(F)C(F)(F)C(F)(F)C(F)(F)F`, the result in assay [1], in [2], in assay [3], in assay [4], in assay [5] and in assay [6] was inactive. In addition, the outcome in assay [7], in assay [8], in assay [9], in [10], in [11] and in [12] was inactive. For the same molecule, the outcome in assay [13] was “inactive”; in [14] it was “inactive”; in [15], “inactive”; with CD40, CD40 (gene 958), “inactive”; in [16], “inactive”; in assay [17] it was “inactive”. Moreover, the result in assay [18] and in [19] was inactive. Also, the AC50 in [15] is 9.13 µM (active); in the assay with CD40, CD40 (gene 958) it was 24.3 µM (active); in assay [16] it was 41.4 µM (active); in [19], 30 µM (active).

`NC(=O)C(F)(F)C(F)(F)C(F)(F)C(F)(F)C(F)(F)C(F)(F)C(F)(F)F`: the outcome in assay [1], in assay [2], in assay [3], in assay [4], in assay [5] and in assay [6] was inactive. Moreover, the outcome in [7], in [8], in assay [9], in assay [10], in [11] and in assay [12] was inactive. The outcome in assay [13] is “inactive”; in [14], “inactive”; in assay [15], “inactive”; with CD40, CD40 (gene 958) it was “inactive”; in [16] it was “inactive”; in [17], “inactive”. Also, the result in [18] and in [19] was inactive.

For `O=C(c1ccccc1)c1ccc(O)cc1O`, the outcome in assay [1], in [2], in assay [3], in assay [4], in assay [5] and in [6] was inactive. The outcome in [7], in assay [8], in [9], in assay [10], in [11] and in assay [12] was inactive. Further, the outcome in assay [15] is “inactive”; with CD40, CD40 (gene 958), “inactive”; in [16], “inactive”; in [17] it was “inactive”; in assay [18], “inactive”; in assay [19], “inactive”. In [14], the AC50 was 26 µM (active).
